Experimental data taken from patent US20200347384, “Screening artificial nucleic acids by particle display” (THE REGENTS OF THE UNIVERSITY OF CALIFORNIA, published 2020).

How the values were obtained:
[1] = molecular target: T1, HIV-1 reverse transcriptase (HIV RT) (Human immunodeficiency virus, UniProt P03366;P03366 P03366:600-1159,P03366:600-1039); assay: MST; two 5' flanking nucleotides deleted; conditions: tags: His-tag (inferred from Ni-NTA immobilisation); XNA; TNA at all positions
[2] = molecular target: T1, HIV-1 reverse transcriptase (HIV RT); assay: MST; five 3' flanking nucleotides deleted; conditions: tags: His-tag (inferred from Ni-NTA immobilisation); XNA; TNA at all positions

Row | Sequence | binding signal [1] | binding signal [2]
1 | TAGTAAATTGATTTAAAAATTTCATAAATGCTACATAA | ~3 fold reduction in affinity | 
2 | AATAGTAAATTGATTTAAAAATTTCATAAATGCTA |  | ~3 fold reduction in affinity
